Hits are enriched below; roughly 3.4% of the tested compounds scored in any of these assays.
proKLK7 act – proKLK7 (human) activation, primary screen; P49862; 0.9% of 370,000 active; purified proKLK7, EDANS-DABCYL substrate fluorescence; 100% is mature enzyme control, 0% vehicle; activation, % at 7 µM;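 active = activation above the mean of all tested compounds plus 3 SD, computed per campaign excluding outliers beyond control limits, cut at about 13% in these data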
Target sequence (P49862 whole entry, looked up): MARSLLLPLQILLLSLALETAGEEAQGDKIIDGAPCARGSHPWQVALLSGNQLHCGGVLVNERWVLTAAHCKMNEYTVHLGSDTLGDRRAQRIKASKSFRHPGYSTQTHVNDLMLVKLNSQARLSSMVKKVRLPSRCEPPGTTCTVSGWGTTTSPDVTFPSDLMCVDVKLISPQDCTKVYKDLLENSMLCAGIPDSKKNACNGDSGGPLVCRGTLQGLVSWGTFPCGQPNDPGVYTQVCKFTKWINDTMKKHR
CendR NRP1 mod – alters CendR peptide binding to human NRP-1; O14786; FAM-RPARPAR peptide binding to NRP-1, fluorescence polarization; 0.85% of 360,000 active; inhibition, % at 25 µM;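 active = inhibition or corrected inhibition above about 18%, plus a signal ratio from 0.5 to 1.5, limit read from the data, passing the limit was not always enough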
sPLA2-III inh – Blocks human group III sPLA2 activity | Q9NZ20 | QFRET BODIPY PC-A2 liposome hydrolysis, fluorescence | inhibition, % at 12.2 µM | 0.56% of 370,000 active | AID 743126;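 active = inhibition above mean plus 3 SD of compounds lying within the high and low control bounds, cut at about 19% in these data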;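 also: 0% = median of test compound wells and 100% = no enzyme DMSO wells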
ADAM17 inh – ADAM17 inhibition, QFRET primary screen; P78536; recombinant ADAM17, EDANS/DABCYL FRET peptide cleavage; inhibition, % at 6.95 µM; 0.83% of 370,000 active;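 active = inhibition above the mean of compounds lying between control limits plus 3 SD, set per campaign, cut at about 8.5% in these data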;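 also: 0% = DMSO-only wells as the low control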
ADAM10 inh – inhibits human ADAM10; O14672; recombinant ADAM10, EDANS/DABCYL FRET peptide cleavage, 3 h; inhibition, % at 7 µM; 0.62% of 370,000 active;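 active = inhibition above a per-campaign cutoff equal to the mean of compounds falling between control-based bounds plus 3 SD, cut at about 20% in these data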;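 also: 0% = DMSO wells while the 100% control is not disclosed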
proKLK7 act conf – confirmation of human kallikrein-7 zymogen activators | activation, % at 7 µM | 68% of 3,200 active | purified proKLK7, EDANS-DABCYL substrate fluorescence; scaled: vehicle 0, mature enzyme 100 | shares compounds with proKLK7 act;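 active = activation, as change over the incubation, above the mean of all tested compounds plus 3 SD, cut at about 13% in these data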
EDANS-DABCYL int – optically interferes with EDANS-DABCYL signal, flagging KLK7 hits; 80% of 3,200 active; shares compounds with proKLK7 act; EDANS-DABCYL substrate fluorescence interference, no enzyme, 4 h; solvent 0%, active enzyme control 100%; AID 686952; activation, % at 7 µM;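 active = activation above the all-compound mean plus 3 SD, ignoring values outside control-based bounds, cut at about 4.8% in these data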;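 also: value is the 4 h activation minus the activation read at time zero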
K7 EDANS ctr – EDANS fluorescence interference in dose response, no enzyme; EC50, µM; shares compounds with proKLK7 act; 20% of 250 active; EDANS-DABCYL peptide fluorescence interference;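 active = compounds that raise the fluorescence signal in this interference counterscreen, with EC50 at or below 10 µM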;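 also: intact quenched peptide substrate alone read at 355 nm excitation and 520 nm emission; signal is fluorescence gain from T0 to T4 after four hours at room temperature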
* hit, by the source's call.

How did CC(=O)Nc1cccc(Nc2nc(-c3ccccc3)nc3ccccc23)c1 do in these assays?
proKLK7 act: 19*; CendR NRP1 mod: 2; sPLA2-III inh: -33; ADAM17 inh: -14; ADAM10 inh: -45; proKLK7 act conf: 4; EDANS-DABCYL int: 7.8*

How did COc1ccc(-n2c(O)c(/C=N/NS(=O)(=O)c3cccc([N+](=O)[O-])c3)c3ccccc3c2=O)cc1OC do in these assays?
proKLK7 act: 24*; CendR NRP1 mod: -160; sPLA2-III inh: -6; ADAM17 inh: -14; ADAM10 inh: -67; proKLK7 act conf: 77*; EDANS-DABCYL int: 67*

Results for Cn1c(Cc2cccs2)nnc1SCC(=O)Nc1ccc2c(c1)OCCO2 ?
proKLK7 act: 0; sPLA2-III inh: 1; ADAM17 inh: 1; ADAM10 inh: -2

How did CCC[C@H]1[C@@H](NC(=O)c2cccc(Cl)c2)CC[C@@]23CCCN2C(=O)CCC[C@@H]13 do in these assays?
sPLA2-III inh: -5; ADAM17 inh: -1; ADAM10 inh: 2

What do the screens show for `COC(=O)C1=C(C)N(C)C(=NCc2ccccc2C(F)(F)F)NC1c1cccc(F)c1` (stereo not given)?
proKLK7 act: 0; sPLA2-III inh: -13; ADAM17 inh: 0; ADAM10 inh: 2

How did CN=C1S/C(=C/c2cc(C)n(-c3ccc(Cl)cc3F)c2C)C(=O)N1C do in these assays?
sPLA2-III inh: -3; ADAM17 inh: -4; ADAM10 inh: -2

How did O=S(=O)(c1cccc(C(F)(F)F)c1)N1CCC(O)(c2cccnc2)CC1 do in these assays?
proKLK7 act: 1; CendR NRP1 mod: -1; sPLA2-III inh: 6; ADAM17 inh: 0; ADAM10 inh: 7

Results for Cc1ccc2c(c1)C(CS(=O)(=O)NCc1ccc(F)cc1)NC2 (stereo not given) ?
proKLK7 act: 0; sPLA2-III inh: -2; ADAM17 inh: 0; ADAM10 inh: -5

What do the screens show for `O=S(=O)(O)c1cc(O)c2ccc(Nc3ccccc3)cc2c1`?
proKLK7 act: -30; CendR NRP1 mod: -4; sPLA2-III inh: -10; ADAM17 inh: -46; ADAM10 inh: -157

Results for CCS(=O)(=O)Nc1ccc2c(c1)C(=O)N(C)[C@@H]1CC[C@H](CC(=O)NCCOC)O[C@H]1CO2 ?
proKLK7 act: 0; sPLA2-III inh: 0; ADAM17 inh: -1; ADAM10 inh: 2

What do the screens show for `CC(=O)N1CCCN(S(=O)(=O)c2ccc3c(c2)n(C)c(=O)c(=O)n3C)CC1`?
proKLK7 act: 1; sPLA2-III inh: 2; ADAM17 inh: -8; ADAM10 inh: -21

What do the screens show for `CCOC(=O)N1CCC2(CC1)CC(=O)c1c(ccc3oc(C(=O)O)c(C)c13)O2`?
proKLK7 act: 18*; CendR NRP1 mod: 5; sPLA2-III inh: -1; ADAM17 inh: -449; ADAM10 inh: inactive; proKLK7 act conf: 46*; EDANS-DABCYL int: 34*; K7 EDANS ctr: >70

How did Cc1sc(-c2ccncc2)nc1OC(=O)c1ccc(F)cc1F do in these assays?
proKLK7 act: 14*; CendR NRP1 mod: 13; sPLA2-III inh: -1; ADAM17 inh: 1; ADAM10 inh: -4; proKLK7 act conf: 13*; EDANS-DABCYL int: 11*; K7 EDANS ctr: inactive

Results for CC(C)CNC(=O)COC(=O)c1cc(Cl)cc(Cl)c1N ?
proKLK7 act: 21*; CendR NRP1 mod: -3; sPLA2-III inh: 0; ADAM17 inh: -482; ADAM10 inh: inactive; proKLK7 act conf: -9; EDANS-DABCYL int: -16

Results for CC1CCCCC1NC(=O)CN1C(=O)c2cccc(N)c2C1=O (stereo not given) ?
proKLK7 act: 34*; CendR NRP1 mod: 4; sPLA2-III inh: -3; ADAM17 inh: -139; ADAM10 inh: -344; proKLK7 act conf: 78*; EDANS-DABCYL int: 70*

What do the screens show for `COc1cc2sc(-c3ccc(S(C)(=O)=O)cc3)c(C(=O)NCCCCO)c2cc1OC`?
proKLK7 act: 31*; CendR NRP1 mod: 21; sPLA2-III inh: -3; ADAM17 inh: -320; ADAM10 inh: inactive; proKLK7 act conf: 22*; EDANS-DABCYL int: 32*

Results for Cc1ccc(-c2cn3cccnc3n2)cc1NC(=O)c1ccc(Br)o1 ?
proKLK7 act: 22*; CendR NRP1 mod: -16; sPLA2-III inh: 4; ADAM17 inh: inactive; ADAM10 inh: inactive; proKLK7 act conf: 17*; EDANS-DABCYL int: 4.9*; K7 EDANS ctr: >69

What do the screens show for `Nc1c(Cl)cc(Cl)cc1C(=O)OCC(=O)N1CCCC1`?
proKLK7 act: 13*; CendR NRP1 mod: -14; sPLA2-III inh: -2; ADAM17 inh: inactive; ADAM10 inh: inactive; proKLK7 act conf: 18*; EDANS-DABCYL int: 15*; K7 EDANS ctr: >70

What do the screens show for `CCCCNC(=O)C1(C(C)=O)CC(C(=O)OCC)=NO1` (stereo not given)?
proKLK7 act: -1; sPLA2-III inh: 6; ADAM17 inh: 0; ADAM10 inh: -3

Results for COc1cccc2c(=O)c3ccccc3oc12 ?
proKLK7 act: 13*; CendR NRP1 mod: -8; sPLA2-III inh: 0; ADAM17 inh: -91; ADAM10 inh: -303; proKLK7 act conf: 15*; EDANS-DABCYL int: 21*

What do the screens show for `CCN(CC)C(=S)NC(=O)c1ccc(Cl)cc1Cl`?
proKLK7 act: 0; CendR NRP1 mod: -3; sPLA2-III inh: 15; ADAM17 inh: 5; ADAM10 inh: -7

What do the screens show for `CC1CCCC(C)N1CCCNC(=O)CN1C(=O)COc2ccc(S(=O)(=O)N3CCOCC3)cc21` (stereo not given)?
proKLK7 act: 0; CendR NRP1 mod: 12; sPLA2-III inh: -2; ADAM17 inh: 0; ADAM10 inh: -4

What do the screens show for `COC(=O)C1CN(Cc2ccc(OC)cc2)CCS(=O)(=O)N1Cc1ccccc1` (stereo not given)?
proKLK7 act: 0; sPLA2-III inh: 3; ADAM17 inh: -4; ADAM10 inh: -4

What do the screens show for `CCCc1c(C)c2c(C)[nH]nc2oc1=O`?
proKLK7 act: 0; CendR NRP1 mod: -9; sPLA2-III inh: -2; ADAM17 inh: -4; ADAM10 inh: -3

Results for COc1ccc2cc(C3=CC(=O)CCC3)ccc2c1 ?
proKLK7 act: 24*; CendR NRP1 mod: 28*; sPLA2-III inh: -11; ADAM17 inh: -232; ADAM10 inh: inactive; proKLK7 act conf: -47; EDANS-DABCYL int: -49
